Source: PubChem BioAssay AID1159580 (chemical genetic matrix, 2015)
About 2,000 (36%) of roughly 5,500 compounds were called active. Not shown: some 18% with an inconclusive outcome. No stated cut-off is given here; in the data, active means normalized growth mostly below about 0.91 (no sharp cut-off); inconclusive means no clear call, values can overlap the other calls; inactive means mostly above about 0.92. Some of the results follow.

Assay: chemical genetic growth profiling, strain panel (AID 1159580);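 further: tested at 20 µM; growth read once vehicle control cultures reached saturation at 30 °C; 1 = growth at the plate median or of vehicle wells; lower values mean less growth of the strain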
Details: S. cerevisiae deletion strains, growth OD
[1] = locus YHR030C, strain SLT2, hits give low values
[2] = locus YHR079C, strain IRE1, hits give low values
[3] = locus YJL095W, strain BCK1, hits give low values
[4] = locus YJR066W, strain TOR1, hits give low values
[5] = locus YLR113W, strain HOG1, hits give low values
[6] = locus YNL183C, strain NPR1, hits give low values
[7] = locus YOR231W, strain MKK1, hits give low values
[8] = locus YPL256C, strain CLN2, hits give low values

Measured: normalized growth

COc1ccc2cc1Oc1ccc(cc1)C[C@H]1c3c(cc4c(c3Oc3cc5c(cc3OC)CCN(C)[C@@H]5C2)OCO4)CCN1C
inactive: locus YAL021C, strain ccr4, hits give low values 1.01 | locus YAL026C, strain drs2, hits give low values 1.01 | locus YAL030W, strain snc1, hits give low values 0.989 | locus YBL061C, strain skt5, hits give low values 1.01 | locus YBR009C, strain hhf1, hits give low values 0.959 | locus YBR023C, strain chs3, hits give low values 1.01 | locus YBR171W, strain sec66, hits give low values 0.982 | locus YBR231C, strain swc5, hits give low values 0.959 | locus YBR279W, strain paf1, hits give low values 0.992 | locus YCL011C, strain gbp2, hits give low values 1.01 | locus YCL016C, strain dcc1, hits give low values 1.03 | locus YCL061C, strain MRC1, hits give low values 0.984 | locus YCL069W, strain vba3, hits give low values 0.969 | locus YCR088W, strain abp1, hits give low values 0.987 | locus YDL005C, strain med2, hits give low values 0.983 | locus YDL040C, strain nat1, hits give low values 0.982 | locus YDR001C, strain nth1, hits give low values 0.989 | locus YDR069C, strain doa4, hits give low values 0.979 | locus YDR137W, strain rgp1, hits give low values 1.1 | locus YDR159W, strain sac3, hits give low values 0.875 | locus YDR195W, strain ref2 0.942 | locus YDR297W, strain sur2, hits give low values 1 | locus YDR334W, strain swr1, hits give low values 0.963 | locus YDR335W, strain msn5, hits give low values 1.01 | locus YDR392W, strain spt3, hits give low values 0.743 | locus YEL003W, strain gim4, hits give low values 0.975 | locus YEL037C, strain rad23, hits give low values 0.969 | locus YEL061C, strain CIN8 (second series), hits give low values 0.98 | locus YER015W, strain faa2, hits give low values 0.994 | locus YER016W, strain bim1, hits give low values 1.06 | locus YER111C, strain swi4, hits give low values 0.997 | locus YER155C, strain BEM2 (second series), hits give low values 0.874 | locus YFR010W, strain ubp6, hits give low values 0.966 | locus YGL167C, strain pmr1, hits give low values 0.976 | locus YGL173C, strain kem1, hits give low values 0.961 | locus YGL227W, strain vid30, hits give low values 0.996 | locus YGL240W, strain doc1, hits give low values 0.962 | locus YGL253W, strain hxk2, hits give low values 1.01 | locus YHR013C, strain ard1, hits give low values 0.964 | locus YHR027C, strain rpn1, hits give low values 0.996 | [1] 1.03 | [2] 1.08 | locus YHR142W, strain chs7, hits give low values 1.03 | locus YJL092W, strain hpr5, hits give low values 0.988 | locus YJL095W, strain BCK1 (second series), hits give low values 0.989 | [3] 1.03 | locus YJL115W, strain asf1, hits give low values 0.974 | locus YJL129C, strain trk1, hits give low values 1 | locus YJL154C, strain vps35, hits give low values 0.986 | locus YJL164C, strain tpk1, hits give low values 0.962 | locus YJL166W, strain qcr8, hits give low values 0.955 | locus YJL187C, strain SWE1, hits give low values 1.01 | [4] 0.987 | locus YKL160W, strain elf1, hits give low values 1.05 | locus YKR026C, strain gcn3, hits give low values 0.964 | locus YKR091W, strain srl3, hits give low values 0.99 | locus YLL001W, strain dnm1, hits give low values 0.959 | locus YLL026W, hits give low values 0.999 | locus YLL041C, strain sdh2, hits give low values 0.977 | locus YLR027C, strain aat2, hits give low values 1 | [5] 1.07 | locus YLR221C, strain rsa3, hits give low values 0.997 | locus YLR258W, strain gsy2, hits give low values 1 | locus YLR262C, strain YPT6 (second series), hits give low values 1.04 | locus YLR320W, strain mms22, hits give low values 0.922 | locus YLR342W, strain FKS1, hits give low values 1.02 | locus YLR357W, strain rsc2, hits give low values 0.934 | locus YLR370C, strain arc18, hits give low values 0.999 | locus YLR384C, strain iki3, hits give low values 1 | locus YML120C, strain ndi1, hits give low values 0.969 | locus YMR058W, strain fet3, hits give low values 0.978 | locus YMR125W, strain sto1, hits give low values 1 | locus YMR129W, hits give low values 0.971 | locus YMR205C, strain PFK2, hits give low values 0.973 | locus YMR231W, strain pep5, hits give low values 0.985 | locus YNL071W, strain lat1, hits give low values 0.982 | [6] 0.951 | locus YNL209W, strain ssb2, hits give low values 0.99 | locus YNL248C, strain rpa49, hits give low values 1.02 | locus YNL322C, strain KRE1 (second series), hits give low values 1 | locus YNR049C, strain mso1, hits give low values 1 | locus YOR001W, strain rrp6, hits give low values 0.953 | locus YOR070C, strain gyp1, hits give low values 1 | locus YOR080W, strain dia2, hits give low values 0.977 | locus YOR083W, strain WHI5, hits give low values 1 | locus YOR106W, strain vam3, hits give low values 1.04 | [7] 1.06 | locus YOR265W, strain rbl2, hits give low values 1 | locus YOR270C, strain vph1, hits give low values 1.06 | locus YOR290C, strain snf2, hits give low values 1.04 | locus YPL051W, strain arl3, hits give low values 1.04 | locus YPL078C, strain atp4, hits give low values 1.03 | locus YPL106C, strain sse1, hits give low values 0.949 | locus YPL240C, strain hsp82, hits give low values 0.985 | [8] 1.07

COc1cc2c3cc1Oc1c(OC)c(OC)cc4c1[C@@H](Cc1cccc(c1)Oc1ccc(c(O)c1)C[C@@H]3N(C)CC2)N(C)CC4
inactive: [1] 1.02 | [2] 1.01 | [3] 0.994 | [4] 0.984 | [5] 0.968 | [6] 0.983 | [7] 1.03 | [8] 1.07
